Holding throughout (experiment): NCI-60 one-dose screen, 48 h (100 = growth as untreated, 0 = no growth, -100 = all killed)
What all share (details): 10 µM unless noted

The test system of assay [1] is DU-145 prostate.
For assay [2], the system named is K-562 leukemia.
The test system of assay [3] is MALME-3M melanoma.
Assay [4] deals with MDA-MB-231 breast.
Assay [5] has as its system RXF 393 renal.
The test system of assay [6] is SF-268 CNS.
In assay [7] the test system is SF-295 CNS.
Assay [8] deals with SF-539 CNS.
Assay [9] concerns UACC-257 melanoma.
Assay [10] deals with M14 melanoma.
Assay [11] relates to HCT-15 colon.
The test system of assay [12] is HT29 colon.
Assay [13] has as its system SNB-75 CNS.
Assay [14] has as its system SNB-19 CNS.
For assay [15], the system named is U251 CNS.
Assay [16] deals with PC-3 prostate.
The test system of assay [17] is SK-MEL-5 melanoma.
Assay [18] concerns UACC-62 melanoma.
Assay [19] relates to LOX IMVI melanoma.
For assay [20], the system named is SK-MEL-28 melanoma.

Compounds without any hit were thinned out: in the full panel of roughly 83,000, 20% have a hit.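 Single-concentration screen, 48 h exposure, 96-well plates. Endpoint: percent growth. Below 10 = active.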 A number with no mark means an inactive call. Activity calls are given as the source filed them.

As for `O=C(Cn1c(=O)sc2nc3ccccc3nc21)Nc1ncc(Cc2cccc(Cl)c2Cl)s1`, the growth is 112% in assay [1]; 102% in assay [2]; 117% in assay [3]; 90.6% in [4]; 109% in assay [5]; 94.4% in assay [6]. Further, the growth in assay [7] is 102%; in assay [8], 98.7%; in [9], 107%; in assay [10], 100%; in assay [11], 98.7%; in assay [12], 107%. Besides, the growth is 74.6% in [13]; 93.4% in assay [14]; 94.9% in assay [15]; 87.9% in assay [16]; 99.9% in assay [17]; 79.1% in assay [18]. Moreover, the growth in assay [19] is 94.6%; in [20], 120%.

For `COC(=O)CNC(=O)[C@H](Cc1ccccc1)NCc1ccncc1`, the growth was 105% in [1]; 89.1% in [2]; 95.7% in assay [3]; 105% in [4]; 112% in [5]; 107% in assay [6]. Moreover, the growth was 99% in assay [7]; 102% in [8]; 84.4% in assay [9]; 105% in [10]; 101% in assay [11]; 86.6% in [12]. Further, the growth in assay [13] was 92.4%; in assay [14] it was 97.7%; in [15] it was 92.3%; in [16], 87.2%; in assay [17], 101%; in assay [18], 99.3%. The figures for the growth in assay [19] and in assay [20] were 103% and 114%, respectively.

Regarding `O=C(c1ccc(-c2ccccc2)cc1)c1ccc([N+](=O)[O-])cc1`, the growth in assay [1] is 121%; in assay [2], 69.8%; in assay [3], 163%; in assay [4] it was 90.8%; in assay [5] it was 109%; in [6], 102%. For the same molecule, the growth was 83.6% in [7]; 107% in [8]; 121% in [9]; 94.5% in assay [10]; 103% in [11]; 104% in assay [12]. For the same molecule, the growth was 105% in assay [13]; 101% in [14]; 99% in assay [15]; 86.7% in assay [16]; 97.3% in [17]; 92.7% in assay [18]. In addition, the growth is 98.4% in assay [19] and 122% in assay [20].

As for `COc1cc(-n2cc(-c3cc(O)c(C/C=C(\C)CCC=C(C)C)c(O)c3)nn2)cc2c1O[C@]1(C)CC[C@@H](O)C(C)(C)[C@H]1C2`, the growth was 30.6% in assay [1]; 3.36% (active) in assay [2]; -0.848% (active) in assay [3]; -30.7% (active) in assay [4]; -60.6% (active) in [5]; 20.9% in assay [6]. Further, the growth in assay [7] is -53% (active); in assay [8] it was -40.4% (active); in [9], 27.4%; in assay [10], -17.5% (active); in [11], -12.2% (active); in assay [12], -34.6% (active). Also, the growth in [13] is 7.34% (active); in assay [14], 32.5%; in [15] it was 4.31% (active); in assay [16], 16.2%; in assay [17], -61.4% (active); in [18], -30.2% (active). Moreover, the growth was -79.9% (active) in assay [19] and 35.7% in assay [20].

Turning to `CN(C)CCCC1(c2ccc(F)cc2)OCc2cc(-c3cncc4ccccc34)ccc21` (stereo not given), the growth in assay [1] is 48.5%; in assay [2] it was 1.06% (active); in assay [3] it was -85% (active); in [4], 38.3%; in assay [5], 20.1%; in assay [6] it was 49.5%. Moreover, the growth in assay [7] is 17.8%; in assay [8], 54.9%; in assay [9] it was -64.5% (active); in [10] it was -56% (active); in assay [11], 38.3%; in assay [12] it was 13.5%. Further, the growth was 41.6% in assay [13]; 54% in assay [14]; 3.14% (active) in assay [15]; 44.9% in [16]; -88.8% (active) in assay [17]; 11.5% in assay [18]. The growth was 19.3% in assay [19] and -65% (active) in [20].

For the molecule `O=Nc1c(-c2c(O)[nH]c3ncccc23)[nH]c2ccccc12`, the growth in [1] is 62.2%; in [2] it was 53.3%; in assay [3], 91%; in assay [4], 78.6%; in assay [5], 29.4%; in assay [6] it was 66.2%. The growth was 94.9% in assay [7]; 50.3% in assay [8]; 92.6% in [9]; 56.4% in assay [10]; 33.9% in assay [11]; 102% in [12]. The growth is 31.2% in assay [13]; 96.4% in assay [14]; 67.3% in assay [15]; 67.7% in assay [16]; 72.3% in assay [17]; 56.7% in assay [18]. For the same molecule, the growth in assay [19] is 44.5%; in [20], 75.3%.

On to `N#Cc1cccc(NC(=O)c2oc3ccccc3c2-c2cnn(-c3ccccc3)c2)c1`, for which the growth in assay [1] is 105% [50 µM]; in assay [2] it was 4.93% [50 µM] (active); in [3], 101% [50 µM]; in assay [4], 82.7% [50 µM]; in assay [5] it was 75.7% [50 µM]; in assay [6] it was 92.4% [50 µM]. In addition, the growth in [7] was 74% [50 µM]; in [8] it was 81.5% [50 µM]; in assay [9], 94.7% [50 µM]; in assay [10], 84% [50 µM]; in assay [11] it was 74.1% [50 µM]; in assay [12], 85.5% [50 µM]. The growth is 86.3% [50 µM] in assay [13]; 84.2% [50 µM] in assay [14]; 85.3% [50 µM] in assay [15]; -9.05% [50 µM] (active) in assay [16]; 67.7% [50 µM] in assay [17]; 75% [50 µM] in assay [18]. Further, the values for the growth in assay [19] and in [20] were 77.9% [50 µM] and 91.9% [50 µM], respectively.

Values taken from PubChem BioAssay (NCI).
